Screening results: PubChem, National Center for Advancing Translational Sciences (NCATS)
Sm TGR inh = S. mansoni TGR enzyme inhibition; purified TGR, DTNB reduction, TNB absorbance 405 nm; Potency, µM (doses to about 114 µM), most hits filed as inhibitors; 360,000 compounds, 3% hits; AID 485364; note: nearly all actives have a fitted effect of over 60% in size
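First, TGR (20 nM dispensed) and NADPH were mixed with compound. Second, a 15 min room-temperature incubation followed. Third, further NADPH and then DTNB were added to start the reaction. Finally, TNB absorbance was monitored kinetically.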
Pf growth 96h = inhibits malaria parasite growth, 96 h; P. falciparum luciferase reporter growth, 96 h; Potency, µM (series often up to 28.7 µM), actives largely listed as inhibitors; 320,000 compounds, 6.9% hits
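Plates of compound plus infected erythrocytes (2% hematocrit, 0.05% parasitemia final) incubate 96 hours, 37 C, 5% CO2. Detection reagent added; reduced luminescence from the parasites' luciferase reporter flags inhibition.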
Pf growth 48h = P. falciparum growth inhibition at 48 hours (one generation); 310,000 compounds, 5.9% hits; P. falciparum luciferase growth in erythrocytes, 48 h; Potency, µM (top dose mostly 28.7 µM), actives largely listed as inhibitors; AID 504832
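Luciferase-expressing parasites in RBCs, 2% Hct / 0.1% parasitemia final; RPMI 1640 + 0.5% Albumax; 37 C, 5% CO2, one generation; luminescence read-out, lower signal = inhibition.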
SARS PLP yeast = blocks SARS-CoV papain-like protease in a yeast assay | Potency, µM (highest dose often 32.9 µM), actives largely listed as activators | S. cerevisiae expressing SARS-CoV PLpro, growth rescue | 330,000 compounds, 0.19% hits; calls by dose curve; note: nearly all actives have a fitted effect of over 55% in size
Large screens that a line does not name were inactive. Only some compounds are listed: those with a hit (about 12% of all), similar ones and a draw of the others. Unless noted, calls come from the whole dose curve; as a rule, active = well fitted curve in the direction sought with a large enough effect; inconclusive = small, poorly fitted or top-dose-only effect, or another doubt; inactive = no such curve, though single readings can be large; an effect the other way counts as inactive or inconclusive.

Cn1cc(C(C[N+](=O)[O-])c2ccccc2)c2ccccc21 (stereo not drawn)	Pf growth 48h inconclusive
CS(=O)(=O)NCc1ccccc1Br	none
CCCN1C/C(=C/c2cccc([N+](=O)[O-])c2)C(=O)/C(=C/c2cccc([N+](=O)[O-])c2)C1	Pf growth 96h inconclusive, Pf growth 48h 15µM
COc1cc(OC)c2ccc(=O)oc2c1C(CC(=O)N1CCOCC1)c1ccc2c(c1)OCO2 (stereo not drawn)	Pf growth 96h inconclusive
Cc1c(C(=O)NCc2ccccc2CN2CCCC2)oc2ccc(F)cc12	Pf growth 96h inconclusive, Pf growth 48h inconclusive
O=C(N1CCOCC1)N1CCN(Cc2ccccc2)CC1	Sm TGR inh inconclusive, Pf growth 96h 1.65µM
CC(=O)c1c(C)oc2ccc(N(C(C)=O)S(=O)(=O)c3ccc(Cl)c([N+](=O)[O-])c3)cc12	Sm TGR inh 2.24µM, Pf growth 96h inconclusive, Pf growth 48h inconclusive
Oc1ccccc1/C=N/n1c2ccccc2c2ccccc21	Pf growth 96h 2.62µM, Pf growth 48h inconclusive
O=C(NCCCc1nc2ccccc2[nH]1)c1ccco1	Pf growth 96h 9.3µM
Cc1ccccc1OCCCCc1c(C)n[nH]c1C	SARS PLP yeast inconclusive
CC(=O)c1cccc(NC(=O)C2=CN3CCS(=O)(=O)N=C3C=C2)c1	none
Cc1cc(C)nc(NC(=NCCc2c[nH]c3ccccc23)NC(=O)Nc2ccc(Cl)cc2)n1	Pf growth 96h 0.586µM, Pf growth 48h 2.94µM
O=C(c1ccc2c(c1)N(Cc1cccc(Cl)c1)C(=O)c1ccccc1S2(=O)=O)N1CCc2ccccc21	none (no result: Pf growth 96h, Pf growth 48h, SARS PLP yeast)
CCCCn1c(=O)n(CC(=O)NCc2ccc(C)cc2)c(=O)c2c1nc(CO)n2CCC	Pf growth 96h 4.1µM, Pf growth 48h inconclusive
O=C(CSc1nc(=O)[nH]c2c1CCCC2)NCc1ccccc1Cl	none (no result: Pf growth 96h, Pf growth 48h, SARS PLP yeast)
O=C(NC(Cc1ccc(F)cc1)C(=O)O)c1ccccc1 (stereo not drawn)	none (no result: Pf growth 96h)
CCOC(=O)N1CCN(C(=O)C2CC(=O)N(c3ccc(OC)cc3)C2c2ccc(OC)cc2)CC1 (stereo not drawn)	Pf growth 96h inconclusive, Pf growth 48h 9.3µM
Cc1sc2c(c1C)c(=O)n(-c1ccc(Cl)cc1)c(=O)n2Cc1cc(=O)n2cc(Br)ccc2n1	none (no result: Pf growth 96h, Pf growth 48h, SARS PLP yeast)
OCC1(CCCc2ccccc2)CCN(Cc2cnc(N3CCOCC3)s2)CC1	Pf growth 96h 9.28µM
C[N+](C)(C)Cc1ccccc1	Pf growth 96h 1µM, Pf growth 48h inconclusive
C=CCn1c(CNC(=O)c2ccccc2F)nnc1SCC(=O)N1CCOCC1	Pf growth 96h inconclusive
NC(=O)CN1C(=O)/C(=c2\sc3nc(=O)c(Cc4ccccc4)nn3c2=O)c2ccccc21	Sm TGR inh 0.355µM
CCN(Cc1nc2ccccc2c(=O)[nH]1)C(=O)COc1ccccc1Cc1ccccc1	Pf growth 96h 8.3µM, Pf growth 48h inconclusive
CC(C(=O)Nc1ccc(Br)cc1)N(C)CC(=O)NCc1ccco1 (stereo not drawn)	Sm TGR inh inconclusive
CC1=NN(c2ccccc2)C(=O)C1(C)C	Pf growth 96h 9.3µM
CC(=O)Oc1c(-c2ccc(Br)o2)oc2ccccc2c1=O	Sm TGR inh inconclusive, Pf growth 48h inconclusive
CCOC(=O)N1CCc2c(sc3c2c(=O)n(-c2ccc(Cl)cc2)c(=O)n3Cc2cccc(OC)c2)C1	none (no result: Pf growth 96h, Pf growth 48h, SARS PLP yeast)
COc1ccc(Nc2nc(OC)nc(OC)n2)cc1	Pf growth 96h inconclusive, Pf growth 48h inconclusive
CCOC(=O)CNC(=O)CN1C(=O)CC(c2ccco2)Sc2ccccc21 (stereo not drawn)	none
O=C(/C=C\c1ccco1)c1ccc(NC(=O)c2ccco2)cc1	Sm TGR inh 4µM
CCCCCc1cc(=O)oc2c(C(CCN3CCCCC3)c3ccc4c(c3)OCO4)c(OC)cc(OC)c12 (stereo not drawn)	Pf growth 96h 4.7µM, Pf growth 48h 10µM
COc1ccc(C(=O)NCC2(c3ccc(OC)c(OC)c3)CCCC2)c(OC)c1	Pf growth 96h inconclusive, Pf growth 48h 11.7µM
CCOC(=O)c1cnc2ccc(C(=O)OC)cc2c1NCCc1ccc(OC)c(OC)c1	Pf growth 48h 10.4µM
CCOc1ccc(-c2cn3c(n2)sc2cc(C(=O)NC4CCCc5ccccc54)ccc23)cc1 (stereo not drawn)	none (no result: Pf growth 96h, Pf growth 48h, SARS PLP yeast)
O=C(NCCC1=CCCCC1)c1ccc(F)c(S(=O)(=O)N2CCOCC2)c1	Pf growth 96h 9.3µM, Pf growth 48h inconclusive
